The subject of one test is Mel-DCC-11-R. The experiment in a line: cell viability relative to DMSO control (fraction of DMSO control); higher = less cytotoxic, active = 0.8 or less. The note with it: 1 µM; 120 h; vemurafenib co-treatment 0 µM. As to the method:
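Same 315-drug TargetMol library at 1 µM in duplicate, 120 h, ATPlite luminescence normalised to DMSO controls, on the vemurafenib-resistant subline Mel-DCC-11-R cultured alone or with 8 µM vemurafenib co-treatment (Mel-DCC-11-R + V).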
Regarding `C[C@]12CC[C@@H]3c4ccc(O)cc4C[C@@H](CCCCCCCCCS(=O)CCCC(F)(F)C(F)(F)F)[C@H]3[C@@H]1CC[C@@H]2O` (stereo not given in full) [Fulvestrant], the cell viability was 0.987 (inactive).
For the molecule `Nc1ccn([C@@H]2O[C@H](CO)[C@@H](O)[C@@H]2O)c(=O)n1` [Cytarabine], the cell viability was 0.654 (active).
The same measure, in the same setting: the figure for `O=c1[nH]c(=O)n(C2CCCO2)cc1F` (stereo not given) [Tegafur] is 0.895 (inactive); for `COc1ccc2cc1Oc1ccc(cc1)C[C@H]1c3c(cc4c(c3Oc3cc5c(cc3OC)CCN(C)[C@@H]5C2)OCO4)CCN1C` [Cepharanthine] it is 0.934 (inactive).
Regarding `CO[C@@]12[C@H](COC(N)=O)C3=C(C(=O)C(C)=C(N)C3=O)N1C[C@@H]1N[C@@H]12` [Mitomycin C], the cell viability is 1.6 (inactive).
For the molecule `CC(C)=CCC/C(C)=C/CC/C(C)=C/CC/C(C)=C/CC1=C(C)C(=O)c2ccccc2C1=O` [Menatetrenone], the cell viability was 1.11 (inactive).
The same measure, in the same setting: then `O=NN(CCCl)C(=O)NC1CCCCC1` [Lomustine], with 0.985 (inactive).
Consider `COc1cc(NS(C)(=O)=O)ccc1Nc1c2ccccc2nc2ccccc12` [Amsacrine], for which the cell viability is 1.06 (inactive).
The same measure, in the same setting: then `CNNCc1ccc(C(=O)NC(C)C)cc1.Cl` [Procarbazine hydrochloride], with 1.04 (inactive).
On the same count and under the same terms, the figure for `CS(=O)(=O)CCNCc1ccc(-c2ccc3ncnc(Nc4ccc(OCc5cccc(F)c5)c(Cl)c4)c3c2)o1.Cc1ccc(S(=O)(=O)O)cc1.Cc1ccc(S(=O)(=O)O)cc1.O` [Lapatinib ditosylate monohydrate] is 1.14 (inactive).
Take `Cc1nc2ccc(CN(C)c3ccc(C(=O)N[C@@H](CCC(=O)O)C(=O)O)s3)cc2c(=O)[nH]1` [Raltitrexed]: the cell viability is 1.16 (inactive).
On the same count and under the same terms, then `CO[C@H]1C(=O)[C@]2(C)[C@@H](OC)C[C@H]3OC[C@@]3(OC(C)=O)[C@H]2[C@H](OC(=O)c2ccccc2)[C@]2(O)C[C@H](OC(=O)[C@H](O)[C@@H](NC(=O)OC(C)(C)C)c3ccccc3)C(C)=C1C2(C)C` [Cabazitaxel], with 1.04 (inactive); and `CCN1CCN(Cc2ccc(Nc3ncc(F)c(-c4cc(F)c5nc(C)n(C(C)C)c5c4)n3)nc2)CC1` [Abemaciclib], with 1.38 (inactive); and `CO[C@H]1C[C@@H]2CC[C@@H](C)[C@@](O)(O2)C(=O)C(=O)N2CCCC[C@H]2C(=O)O[C@H]([C@H](C)C[C@@H]2CC[C@@H](O)[C@H](OC)C2)CC(=O)[C@H](C)/C=C(\C)[C@@H](O)[C@@H](OC)C(=O)[C@H](C)C[C@H](C)/C=C/C=C/C=C/1C` [Rapamycin], with 1.54 (inactive).
With `CCc1cnn2c(NCc3ccc[n+]([O-])c3)cc(N3CCCC[C@H]3CCO)nc12` [Dinaciclib], the cell viability was 0.062 (active).
Take `CC(C)(O)CNc1nc(Nc2ccnc(C(F)(F)F)c2)nc(-c2cccc(C(F)(F)F)n2)n1` [Enasidenib]: the cell viability was 1.3 (inactive).
As to `Cc1nc(Nc2ncc(C(=O)Nc3c(C)cccc3Cl)s2)cc(N2CCN(CCO)CC2)n1.O` [Dasatinib monohydrate], the cell viability was 1.65 (inactive).
Still for that read-out and setting: the figure for `O=NN(CCCl)C(=O)NCCCl` [Carmustine] is 0.987 (inactive); for `Nc1nc(F)nc2c1ncn2[C@@H]1O[C@H](COP(=O)(O)O)[C@@H](O)[C@@H]1O` [Fludarabine Phosphate] it is 1.07 (inactive).
Regarding `Nc1ccccc1NC(=O)c1ccc(CNc2nccc(-c3cccnc3)n2)cc1` [Mocetinostat], the cell viability is 0.558 (active).

The test is the same for the next values; noted with them: 1 µM; 120 h; vemurafenib co-treatment 8 µM.
Turning to `C[C@]12CC[C@@H]3c4ccc(O)cc4C[C@@H](CCCCCCCCCS(=O)CCCC(F)(F)C(F)(F)F)[C@H]3[C@@H]1CC[C@@H]2O` (stereo not given in full) [Fulvestrant], the cell viability is 0.809 (inactive).
Consider `Nc1ccn([C@@H]2O[C@H](CO)[C@@H](O)[C@@H]2O)c(=O)n1` [Cytarabine], for which the cell viability is 0.936 (inactive).
Turning to `O=c1[nH]c(=O)n(C2CCCO2)cc1F` (stereo not given) [Tegafur], the cell viability is 0.865 (inactive).
As to `COc1ccc2cc1Oc1ccc(cc1)C[C@H]1c3c(cc4c(c3Oc3cc5c(cc3OC)CCN(C)[C@@H]5C2)OCO4)CCN1C` [Cepharanthine], the cell viability was 0.912 (inactive).
As to `CO[C@@]12[C@H](COC(N)=O)C3=C(C(=O)C(C)=C(N)C3=O)N1C[C@@H]1N[C@@H]12` [Mitomycin C], the cell viability was 0.859 (inactive).
Same read-out and setting: then `CC(C)=CCC/C(C)=C/CC/C(C)=C/CC/C(C)=C/CC1=C(C)C(=O)c2ccccc2C1=O` [Menatetrenone], with 1.18 (inactive).
Still for that read-out and setting: the figure for `O=NN(CCCl)C(=O)NC1CCCCC1` [Lomustine] is 1.11 (inactive); for `COc1cc(NS(C)(=O)=O)ccc1Nc1c2ccccc2nc2ccccc12` [Amsacrine] it is 0.539 (active).
As to `CNNCc1ccc(C(=O)NC(C)C)cc1.Cl` [Procarbazine hydrochloride], the cell viability was 1.25 (inactive).
In the case of `CS(=O)(=O)CCNCc1ccc(-c2ccc3ncnc(Nc4ccc(OCc5cccc(F)c5)c(Cl)c4)c3c2)o1.Cc1ccc(S(=O)(=O)O)cc1.Cc1ccc(S(=O)(=O)O)cc1.O` [Lapatinib ditosylate monohydrate], the cell viability is 0.823 (inactive).
For the molecule `Cc1nc2ccc(CN(C)c3ccc(C(=O)N[C@@H](CCC(=O)O)C(=O)O)s3)cc2c(=O)[nH]1` [Raltitrexed], the cell viability is 1.09 (inactive).
On to `CO[C@H]1C(=O)[C@]2(C)[C@@H](OC)C[C@H]3OC[C@@]3(OC(C)=O)[C@H]2[C@H](OC(=O)c2ccccc2)[C@]2(O)C[C@H](OC(=O)[C@H](O)[C@@H](NC(=O)OC(C)(C)C)c3ccccc3)C(C)=C1C2(C)C` [Cabazitaxel], for which the cell viability is 0.565 (active).
Regarding `CCN1CCN(Cc2ccc(Nc3ncc(F)c(-c4cc(F)c5nc(C)n(C(C)C)c5c4)n3)nc2)CC1` [Abemaciclib], the cell viability is 0.669 (active).
Take `CO[C@H]1C[C@@H]2CC[C@@H](C)[C@@](O)(O2)C(=O)C(=O)N2CCCC[C@H]2C(=O)O[C@H]([C@H](C)C[C@@H]2CC[C@@H](O)[C@H](OC)C2)CC(=O)[C@H](C)/C=C(\C)[C@@H](O)[C@@H](OC)C(=O)[C@H](C)C[C@H](C)/C=C/C=C/C=C/1C` [Rapamycin]: the cell viability is 0.783 (active).
Regarding `CCc1cnn2c(NCc3ccc[n+]([O-])c3)cc(N3CCCC[C@H]3CCO)nc12` [Dinaciclib], the cell viability was 0.0642 (active).
Take `CC(C)(O)CNc1nc(Nc2ccnc(C(F)(F)F)c2)nc(-c2cccc(C(F)(F)F)n2)n1` [Enasidenib]: the cell viability is 0.834 (inactive).
For the molecule `Cc1nc(Nc2ncc(C(=O)Nc3c(C)cccc3Cl)s2)cc(N2CCN(CCO)CC2)n1.O` [Dasatinib monohydrate], the cell viability is 1.54 (inactive).
For the molecule `O=NN(CCCl)C(=O)NCCCl` [Carmustine], the cell viability is 1.02 (inactive).
Turning to `Nc1nc(F)nc2c1ncn2[C@@H]1O[C@H](COP(=O)(O)O)[C@@H](O)[C@@H]1O` [Fludarabine Phosphate], the cell viability is 1.16 (inactive).
With `Nc1ccccc1NC(=O)c1ccc(CNc2nccc(-c3cccnc3)n2)cc1` [Mocetinostat], the cell viability is 0.545 (active).

These data come from the supplement of paper PMC12808144.
